Assay results reported in PubChem BioAssay (NCATS).
Records with an inconclusive call do not appear. Calls of active or inactive are those of the source. Calls come from the whole dose curve; as a rule, active = well fitted curve in the direction sought with a large enough effect; inconclusive = small, poorly fitted or top-dose-only effect, or another doubt; inactive = no such curve, though single readings can be large; an effect the other way counts as inactive or inconclusive. Where a SMILES comes first, the peptide text is derived from it. The star is where a group is joined. Cbz = O=C(OCc1ccccc1)*; CH2F = FC*

Columns and labels:
[1] = system: NIH3T3; experiment: qHTS assay to identify novel small-molecules to repurpose for Merkel cell carcinoma treatment (AID 1296009); conditions: MCC and control cell lines, CellTiter-Glo viability, 72 h; at 44.8 µM (top of the series) unless noted; note: nearly all actives have a fitted effect of over 60% in size
In short: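 Cells were incubated with compound for 72 hr at 37 degree celsius before CellTiter-Glo addition. Luminescence was normalized with no-cell wells as full cytotoxicity and DMSO as baseline.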

[2] = system: C33A; experiment: Primary qHTS to identify gynecologic anti-cancer compounds using libraries of approved drugs and bioactive compounds (AID 1345084); conditions: Gynecologic cancer cell panel viability, ATPlite luminescence, 48 h; series mostly up to 57.5 µM; note: % is set by controls: 0 for no effect and ±100 for the full control effect; nearly all actives have a fitted effect of over 55% in size
In short: (§1)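 Cells, 1,000 per well, were allowed to settle for 16 h at 37 C before compound addition. Five concentrations were tested for 48 h, and viability was read by ATPlite luminescence after 15 min at room temperature.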

[3] = system: CAOV3; experiment: as above; conditions: Gynecologic cancer cell panel viability, ATPlite luminescence, 48 h; series mostly up to 57.5 µM
In short: as §1

[4] = system: CASKI; experiment: as above; conditions: Gynecologic cancer cell panel viability, ATPlite luminescence, 48 h; series mostly up to 57.5 µM
In short: as §1

[5] = system: Es-2; experiment: as above; conditions: Gynecologic cancer cell panel viability, ATPlite luminescence, 48 h; series mostly up to 57.5 µM
In short: as §1

[6] = system: HeLa; experiment: as above; conditions: Gynecologic cancer cell panel viability, ATPlite luminescence, 48 h; series mostly up to 57.5 µM
In short: as §1

[7] = system: Hek293T; experiment: as above; conditions: Gynecologic cancer cell panel viability, ATPlite luminescence, 48 h, control line for the selectivity index; series mostly up to 57.5 µM
In short: as §1

[8] = system: JEG-3; experiment: as above; conditions: Gynecologic cancer cell panel viability, ATPlite luminescence, 48 h; series mostly up to 57.5 µM
In short: as §1

[9] = system: OV90; experiment: as above; conditions: Gynecologic cancer cell panel viability, ATPlite luminescence, 48 h; series mostly up to 57.5 µM
In short: as §1

[10] = system: PA-1; experiment: as above; conditions: Gynecologic cancer cell panel viability, ATPlite luminescence, 48 h; series mostly up to 57.5 µM
In short: as §1

[11] = system: SKOV3; experiment: as above; conditions: Gynecologic cancer cell panel viability, ATPlite luminescence, 48 h; series mostly up to 57.5 µM
In short: as §1

[12] = system: Tov-21-G; experiment: as above; conditions: Gynecologic cancer cell panel viability, ATPlite luminescence, 48 h; series mostly up to 57.5 µM
In short: as §1

[13] = system: Tov112D; experiment: as above; conditions: Gynecologic cancer cell panel viability, ATPlite luminescence, 48 h; series mostly up to 57.5 µM
In short: as §1

CCN(CCN(C)C)C(=O)CNCc1cc(C(N)=O)ccn1
inactive: outcome [1] | Potency [2] | Potency [3] | outcome [4] | Potency [5] | Potency [6] | Potency [7] | Potency [8] | Potency [9] | Potency [10] | Potency [11] | Potency [12] | Potency [13]

COC(=O)CC[C@H](NC(=O)[C@H](CC(C)C)NC(=O)OCc1ccccc1)C(=O)N[C@@H](Cc1cnc[nH]1)C(=O)N[C@@H](CC(=O)OC)C(=O)CF (Cbz-LE(OMe)HD(OMe)-CH2F)
inactive: outcome [1] inactive [at 9.27 µM] | activity change, negative = cytotoxicity [2] 16.8% [at 11.6 µM] | activity change, negative = cytotoxicity [3] 7.02% [at 11.6 µM] | activity change, negative = cytotoxicity [4] 26% [at 11.6 µM] | activity change, negative = cytotoxicity [5] 0.76% [at 11.6 µM] | activity change, negative = cytotoxicity [6] 6.25% [at 11.6 µM] | activity change, negative = cytotoxicity [7] 2.96% [at 11.6 µM] | activity change, negative = cytotoxicity [8] -14.9% [at 11.6 µM] | activity change, negative = cytotoxicity [9] 0.73% [at 11.6 µM] | activity change, negative = cytotoxicity [10] -3.2% [at 11.6 µM] | activity change, negative = cytotoxicity [11] -4.39% [at 11.6 µM] | activity change, negative = cytotoxicity [12] 4.92% [at 11.6 µM] | activity change, negative = cytotoxicity [13] 6.4% [at 11.6 µM]

C[C@@H](NC(=O)c1cc(C(=O)N[C@@H](Cc2ccccc2)[C@H](O)CNC2CC2)cc(N(C)S(C)(=O)=O)c1)c1ccccc1
inactive: outcome [1] | Potency [2] | Potency [3] | outcome [4] | Potency [5] | Potency [6] | Potency [7] | Potency [8] | Potency [9] | Potency [10] | Potency [11] | Potency [12] | Potency [13]

CC1(C)CC[C@]2(C(=O)O[C@@H]3O[C@H](CO[C@@H]4O[C@H](CO)[C@@H](O)[C@H](O)[C@H]4O)[C@@H](O)[C@H](O[C@@H]4O[C@H](CO)[C@@H](O)[C@H](O)[C@H]4O)[C@H]3O)CC[C@]3(C)C(=CCC4[C@@]5(C)CC[C@H](O[C@@H]6OC[C@@H](O)[C@H](O)[C@H]6O)[C@@](C)(C(=O)O)C5CC[C@]43C)[C@@H]2C1 (stereo partly specified)
inactive: outcome [1] inactive [at 9.27 µM] | activity change, negative = cytotoxicity [2] 0.217% [at 11.6 µM] | activity change, negative = cytotoxicity [3] 15.5% [at 11.6 µM] | activity change, negative = cytotoxicity [4] 9.7% [at 11.6 µM] | activity change, negative = cytotoxicity [5] -1.43% [at 11.6 µM] | activity change, negative = cytotoxicity [6] 13.2% [at 11.6 µM] | activity change, negative = cytotoxicity [7] 2.76% [at 11.6 µM] | activity change, negative = cytotoxicity [8] 2.05% [at 11.6 µM] | activity change, negative = cytotoxicity [9] 1.75% [at 11.6 µM] | activity change, negative = cytotoxicity [10] 0.621% [at 11.6 µM] | activity change, negative = cytotoxicity [11] 10.7% [at 11.6 µM] | activity change, negative = cytotoxicity [12] 10.6% [at 11.6 µM] | activity change, negative = cytotoxicity [13] 3.57% [at 11.6 µM]

CC(C)(C)NS(=O)(=O)c1ccc(-c2ccc3[nH]nc(N)c3c2)cc1
inactive: outcome [1] | Potency [2] | Potency [3] | outcome [4] | Potency [5] | Potency [6] | Potency [7] | Potency [8] | Potency [9] | Potency [10] | Potency [11] | Potency [12] | Potency [13]

CC(=O)c1c(C)cccc1O[C@@H]1O[C@H](CO)[C@@H](O)[C@H](O)[C@H]1O
inactive: outcome [1] | Potency [2] | Potency [3] | outcome [4] | Potency [5] | Potency [6] | Potency [7] | Potency [8] | Potency [9] | Potency [10] | Potency [11] | Potency [12] | Potency [13]

CC(=O)NCC1CN(c2ccc(-c3ccc(CNCc4cn[nH]n4)cc3)c(F)c2)C(=O)O1 (stereo unspecified)
inactive: outcome [1] | Potency [2] | Potency [3] | outcome [4] | Potency [5] | Potency [6] | Potency [7] | Potency [8] | Potency [9] | Potency [10] | Potency [11] | Potency [12] | Potency [13]

C[C@@H]1O[C@@H](O[C@H]2[C@H](OC(=O)[C@]34CCC(C)(C)C[C@H]3C3=CCC5[C@@]6(C)C[C@@H](O)[C@@H](O[C@@H]7O[C@H](CO)[C@@H](O)[C@H](O)[C@H]7O)[C@@](C)(CO)C6[C@H](O)C[C@@]5(C)[C@]3(C)CC4)OC[C@H](O)[C@@H]2O)[C@H](O)[C@H](O[C@@H]2OC[C@](O)(CO)[C@H]2O)[C@H]1O[C@@H]1OC[C@@H](O)[C@H](O[C@H]2O[C@H](C)[C@@H](O)[C@H](O)[C@@H]2O)[C@H]1O (stereo partly specified)
inactive: outcome [1] inactive [at 9.27 µM] | activity change, negative = cytotoxicity [2] 7.61% [at 6.55 µM] | activity change, negative = cytotoxicity [3] 0.345% [at 6.55 µM] | activity change, negative = cytotoxicity [4] 0.644% [at 6.55 µM] | activity change, negative = cytotoxicity [5] -2.14% [at 6.55 µM] | activity change, negative = cytotoxicity [6] 14.1% [at 6.55 µM] | activity change, negative = cytotoxicity [7] 4.59% [at 6.55 µM] | activity change, negative = cytotoxicity [8] 14.8% [at 6.55 µM] | activity change, negative = cytotoxicity [9] -9.58% [at 6.55 µM] | activity change, negative = cytotoxicity [10] 3.83% [at 6.55 µM] | activity change, negative = cytotoxicity [11] 3.05% [at 6.55 µM] | activity change, negative = cytotoxicity [12] -0.147% [at 6.55 µM] | activity change, negative = cytotoxicity [13] 7.72% [at 6.55 µM]

OC[C@@]1(O)CO[C@@H](OC[C@H]2O[C@@H](Oc3ccccc3)[C@H](O)[C@@H](O)[C@@H]2O)[C@@H]1O
inactive: outcome [1] | Potency [2] | Potency [3] | outcome [4] | Potency [5] | Potency [6] | Potency [7] | Potency [8] | Potency [9] | Potency [10] | Potency [11] | Potency [12] | Potency [13]

CN1CCCC1Cc1c[nH]c2ccc(CCS(=O)(=O)c3ccccc3)cc12 (stereo unspecified)
inactive: outcome [1] | Potency [2] | Potency [3] | outcome [4] | Potency [5] | Potency [6] | Potency [7] | Potency [8] | Potency [9] | Potency [10] | Potency [11] | Potency [12] | Potency [13]

C[C@H]1CC[C@@]2(OC1)O[C@H]1CC3C4CC[C@H]5C[C@@H](O[C@@H]6O[C@H](CO)[C@H](O[C@@H]7O[C@H](CO)[C@@H](O)[C@H](O[C@@H]8OC[C@@H](O)[C@H](O)[C@H]8O)[C@H]7O[C@@H]7O[C@H](CO)[C@@H](O)[C@H](O)[C@H]7O)[C@H](O)[C@H]6O)[C@H](O)C[C@]5(C)C4=CC(=O)[C@]3(C)[C@H]1[C@@H]2C (stereo partly specified)
inactive: outcome [1] inactive [at 9.27 µM] | activity change, negative = cytotoxicity [2] 4.61% [at 11.6 µM] | activity change, negative = cytotoxicity [3] 5.57% [at 11.6 µM] | activity change, negative = cytotoxicity [4] -2.7% [at 11.6 µM] | activity change, negative = cytotoxicity [5] -0.121% [at 11.6 µM] | activity change, negative = cytotoxicity [6] 9.97% [at 11.6 µM] | activity change, negative = cytotoxicity [7] 0.949% [at 11.6 µM] | activity change, negative = cytotoxicity [8] -0.32% [at 11.6 µM] | activity change, negative = cytotoxicity [9] -5.92% [at 11.6 µM] | activity change, negative = cytotoxicity [10] 7.95% [at 11.6 µM] | activity change, negative = cytotoxicity [11] 0.679% [at 11.6 µM] | activity change, negative = cytotoxicity [12] -4.82% [at 11.6 µM] | activity change, negative = cytotoxicity [13] 2.81% [at 11.6 µM]

C/C(=C\CCC(C)CCO)C(=O)OC[C@H]1O[C@@H](O[C@@H]2OC=C(C(=O)O)[C@H]3CC[C@](C)(O)[C@@H]23)C(O)[C@@H](O)C1O (stereo partly specified)
inactive: outcome [1] inactive [at 17.4 µM] | Potency [2] | Potency [3] | outcome [4] | Potency [5] | Potency [6] | Potency [7] | Potency [8] | Potency [9] | Potency [10] | Potency [11] | Potency [12] | Potency [13]
